Experimental data as given in the supplement of paper PMC3545927.
Some of the results follow. No count for the full screen is at hand.

Molecular target: furin, P09958
Assay: furin cleavage Z-score vs untreated control; higher = more cleavage, active = 3.5 or more, inactive = 1 or less, 8 variable residues between constant flanks
Summary of the method: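 Peptides 8 residues long, fused to a cDNA oligonucleotide, were fixed to magnetic beads by the N-terminus and exposed to purified furin. The 0.01 ml reactions contained 50 mM HEPES pH 7.5 with CaCl2 and NaCl at 1:10 enzyme:substrate and ran 7.5, 15 or 30 min. For the cleavage Z-score, log counts of sequenced released DNA were compared with furin-free reactions, lowess-adjusted and scaled by median absolute deviation.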

Sequence of furin, P09958 (P09958 whole entry): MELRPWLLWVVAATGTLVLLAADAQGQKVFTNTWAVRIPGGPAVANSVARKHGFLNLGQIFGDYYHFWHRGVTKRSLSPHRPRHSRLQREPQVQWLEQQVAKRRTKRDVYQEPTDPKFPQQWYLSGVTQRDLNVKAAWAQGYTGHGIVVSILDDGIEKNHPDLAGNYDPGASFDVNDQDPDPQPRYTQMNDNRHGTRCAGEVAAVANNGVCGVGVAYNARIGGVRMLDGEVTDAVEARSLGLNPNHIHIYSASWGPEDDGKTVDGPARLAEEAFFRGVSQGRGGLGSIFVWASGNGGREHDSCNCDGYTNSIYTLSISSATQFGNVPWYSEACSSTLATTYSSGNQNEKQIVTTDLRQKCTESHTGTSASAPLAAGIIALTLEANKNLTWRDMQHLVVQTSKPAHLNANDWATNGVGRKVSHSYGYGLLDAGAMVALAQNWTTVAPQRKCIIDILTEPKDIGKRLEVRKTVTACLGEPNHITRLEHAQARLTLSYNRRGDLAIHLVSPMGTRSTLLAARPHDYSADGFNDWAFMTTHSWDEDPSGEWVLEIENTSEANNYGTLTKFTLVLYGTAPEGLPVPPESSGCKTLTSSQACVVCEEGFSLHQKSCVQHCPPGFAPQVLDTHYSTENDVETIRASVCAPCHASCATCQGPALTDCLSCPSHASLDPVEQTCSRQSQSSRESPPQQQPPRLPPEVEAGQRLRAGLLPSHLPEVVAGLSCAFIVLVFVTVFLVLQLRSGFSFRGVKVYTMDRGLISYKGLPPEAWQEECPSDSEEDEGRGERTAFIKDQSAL

Sequence	furin cleavage Z-score (7.5 min)	furin cleavage Z-score (15 min)	furin cleavage Z-score (30 min)
CARIKRMVFKAGNASASA [FS-1722]	5.13 (active)	5.7 (active)	8.11 (active)
CAREKRGNGWAGNASASA [FS-2254]	-0.781 (inactive)	0.97 (inactive)	2.15
CARIKKSKMIAGNASASA [FS-2260]	-0.171 (inactive)	1.16	-0.504 (inactive)
CARIKRAGGFAGNASASA [FS-2261]	6.34 (active)	8.63 (active)	7.18 (active)
CARAKKIFGWAGNASASA [FS-1680]	1.69	0.732 (inactive)	0.406 (inactive)
CARSLRSEFKAGNASASA [FS-3209]	-0.188 (inactive)	-0.988 (inactive)	0.991 (inactive)
CARFWRSTGFAGNASASA [FS-2669]	0.601 (inactive)	1.09	0.345 (inactive)
CARGARVVFKAGNASASA [FS-2930]	-2.06 (inactive)	-1.04 (inactive)	-0.554 (inactive)
CARIKRAEGWAGNASASA [FS-2149]	6.5 (active)	7.28 (active)	7.15 (active)
CADNMEECSQAGNASASA [HC1821]	-1.18 (inactive)	-0.208 (inactive)	-1.08 (inactive)
CALAVAVEPVAGNASASA [HC644]	0.342 (inactive)	-1.7 (inactive)	-0.692 (inactive)
CAANLLWRQEAGNASASA [HC1275]	1.65	1.09	0.698 (inactive)
CARNKRNSKMAGNASASA [FS-2397]	6.32 (active)	8.34 (active)	7.25 (active)
CARNKRQSKSAGNASASA [FS-3009]	3.6 (active)	6.73 (active)	6.06 (active)
CARAKRGNIHAGNASASA [FS-2250]	0.0194 (inactive)	0.245 (inactive)	1.46
CADIYHSVSHAGNASASA [HC1650]	-2.02 (inactive)	-1.09 (inactive)	-0.935 (inactive)
CARAKRAVSHAGNASASA [FS-2544]	7.56 (active)	8.33 (active)	7.62 (active)
CARNKRIWASAGNASASA [FS-2728]	0.843 (inactive)	1.63	-0.176 (inactive)
CARAPRSVGGAGNASASA [FS-1886]	-0.25 (inactive)	0.302 (inactive)	0.769 (inactive)
CARNKRLSISAGNASASA [FS-3007]	0.116 (inactive)	-1.14 (inactive)	0.746 (inactive)
CARNKRNSKMAGNASASA [FU4]	5.8 (active)	8.1 (active)	7.99 (active)
CARAKRSPKHAGNASASA [FS-2639]	5.3 (active)	6.19 (active)	6.5 (active)

Sequence	furin cleavage Z-score (7.5 min)	furin cleavage Z-score (15 min)	furin cleavage Z-score (30 min)
CANVCCSMSYAGNASASA [HC2001]	0.0522 (inactive)	1.55	1.28
CAMHLQGPEDAGNASASA [NG10]	0.395 (inactive)	-0.679 (inactive)	-0.939 (inactive)
CALAAKLVALAGNASASA [HC862]	1.87	-0.745 (inactive)	0.749 (inactive)
CAPVVHGCPLAGNASASA [HC1315]	-0.719 (inactive)	-0.657 (inactive)	-0.124 (inactive)
CAVCGAPPCVAGNASASA [HC442]	1.21	0.519 (inactive)	0.314 (inactive)
CAEVVTKTWVAGNASASA [HC151]	-0.0944 (inactive)	0.88 (inactive)	-0.37 (inactive)
CAEVAASCGGAGNASASA [HC567]	-0.691 (inactive)	-0.994 (inactive)	-0.368 (inactive)
CAHRFAPPCKAGNASASA [HC1226]	-2.1 (inactive)	-0.755 (inactive)	0.739 (inactive)
CARAKRSSKMAGNASASA [FS-3181]	5.7 (active)	7.55 (active)	8.74 (active)
CARAKKGLGMAGNASASA [FS-2128]	1.05	0.216 (inactive)	0.932 (inactive)
CARAKRSVHFAGNASASA [FS-2640]	-0.56 (inactive)	-0.574 (inactive)	1.29
CATTPCSGMWAGNASASA [HC1906]	0.488 (inactive)	0.804 (inactive)	-1.44 (inactive)
CAHPVTKYIMAGNASASA [HC980]	-1.79 (inactive)	0.202 (inactive)	-0.88 (inactive)
CAPAKRPKRKAGNASASA [FS-1470]	11.2 (active)	12 (active)	9.89 (active)
CAPTARPKRKAGNASASA [FS-913]	4.97 (active)	4.54 (active)	4.32 (active)
CAPAQRTKRKAGNASASA [FS-836]	10.3 (active)	11.5 (active)	9.82 (active)
CAAFRRGVTKAGNASASA [FS-1876]	-0.242 (inactive)	-0.144 (inactive)	-1.52 (inactive)
CAKAEREKRKAGNASASA [FS-807]	0.64 (inactive)	0.758 (inactive)	1.86
CAPRPISYLKAGNASASA [HC738]	0.812 (inactive)	1.42	0.555 (inactive)
CAFAPPCKPLAGNASASA [HC1227]	-0.328 (inactive)	-1.28 (inactive)	-1.52 (inactive)
CAMIAGAHWGAGNASASA [HC334]	-0.899 (inactive)	-0.615 (inactive)	-0.232 (inactive)
